# Tests used:
# Assay in all cases: DAPPL (digital affinity profiling via proximity ligation, sequencing); 10 mM Tris-HCl pH 7.5, 50 mM NaCl, 1 mM DTT, 4% glycerol, room temperature, 30 min; GST-TFs on glutathione beads, 16-mer random dsDNA library, 0.1% formaldehyde crosslink after washing; high values mean tight binding
# FEV = target: T1, FEV (Homo sapiens, UniProt Q99581 1-238); conditions: protein: recombinant; tags: N-terminal GST; dsDNA, one strand shown
# T1 sequence: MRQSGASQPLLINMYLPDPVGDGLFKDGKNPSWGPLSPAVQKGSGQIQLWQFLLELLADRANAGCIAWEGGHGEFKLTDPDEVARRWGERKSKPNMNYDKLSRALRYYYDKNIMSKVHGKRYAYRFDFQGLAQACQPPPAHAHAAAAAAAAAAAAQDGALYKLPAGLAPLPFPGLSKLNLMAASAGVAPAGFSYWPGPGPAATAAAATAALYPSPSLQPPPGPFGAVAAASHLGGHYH
# Outline: (§1)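 Human transcription factors were made in yeast as GST fusions, captured on glutathione beads and barcoded with DNA. With a tag-only sample included, the pool was incubated with 200 nmole of a random double-stranded 16-mer DNA library in Tris/NaCl/DTT/glycerol buffer at room temperature for 30 min, then crosslinked with 0.1% formaldehyde after washing, ligated by proximity, amplified and sequenced. For binding signal, each hexamer's read frequency for a factor is divided by its frequency for the tag-only sample.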
# ETV5 = ETV5 (Homo sapiens, UniProt P41161 1-510); conditions: protein: recombinant; tags: N-terminal GST; dsDNA, one strand shown
# Outline: as §1
# HSF1 = HSF1 (Homo sapiens, UniProt Q00613 1-529); conditions: protein: recombinant; tags: N-terminal GST; chain copies: 3; dsDNA, one strand shown
# Outline: as §1
# SPIC = target: T2, SPIC (Homo sapiens, UniProt Q8N5J4 1-248); conditions: protein: recombinant; tags: N-terminal GST; dsDNA, one strand shown
# T2 sequence: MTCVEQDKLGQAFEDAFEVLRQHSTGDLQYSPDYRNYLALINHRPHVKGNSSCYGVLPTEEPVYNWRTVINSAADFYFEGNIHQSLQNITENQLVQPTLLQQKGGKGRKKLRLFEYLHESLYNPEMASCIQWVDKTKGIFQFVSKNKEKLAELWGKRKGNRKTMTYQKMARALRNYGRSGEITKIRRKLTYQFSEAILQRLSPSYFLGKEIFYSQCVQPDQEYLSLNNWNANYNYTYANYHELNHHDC
# Outline: as §1
# ELF4 = ELF4 (Homo sapiens, UniProt Q99607 1-663); conditions: protein: recombinant; tags: N-terminal GST; dsDNA, one strand shown
# Outline: as §1
# ELK4 = target: T3, ELK4 (Homo sapiens, UniProt P28324-2 1-405); conditions: protein: recombinant; tags: N-terminal GST; dsDNA, one strand shown
# T3 sequence: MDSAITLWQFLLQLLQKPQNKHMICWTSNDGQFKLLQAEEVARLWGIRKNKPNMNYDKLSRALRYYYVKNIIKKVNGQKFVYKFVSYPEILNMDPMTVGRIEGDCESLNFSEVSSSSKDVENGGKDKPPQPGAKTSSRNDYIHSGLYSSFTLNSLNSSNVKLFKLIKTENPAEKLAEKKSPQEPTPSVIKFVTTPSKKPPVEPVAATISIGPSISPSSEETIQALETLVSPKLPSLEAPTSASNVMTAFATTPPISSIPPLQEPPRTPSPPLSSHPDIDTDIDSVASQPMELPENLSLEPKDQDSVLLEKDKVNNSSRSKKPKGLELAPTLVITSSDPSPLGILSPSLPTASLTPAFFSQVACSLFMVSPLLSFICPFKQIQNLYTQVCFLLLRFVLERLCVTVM
# Outline: as §1
# ETV2 = target: T4, ETV2 (Homo sapiens, UniProt O00321 1-342); conditions: protein: recombinant; tags: N-terminal GST; dsDNA, one strand shown
# T4 sequence: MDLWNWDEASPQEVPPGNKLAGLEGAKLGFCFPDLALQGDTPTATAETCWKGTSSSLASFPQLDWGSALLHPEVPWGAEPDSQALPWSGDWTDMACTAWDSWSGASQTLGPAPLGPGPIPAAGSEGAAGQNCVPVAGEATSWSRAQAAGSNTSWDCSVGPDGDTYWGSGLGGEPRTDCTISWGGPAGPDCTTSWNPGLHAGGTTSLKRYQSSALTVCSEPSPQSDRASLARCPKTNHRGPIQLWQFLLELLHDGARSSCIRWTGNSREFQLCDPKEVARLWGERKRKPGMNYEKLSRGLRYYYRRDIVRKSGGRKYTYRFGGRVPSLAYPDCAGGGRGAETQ
# Outline: as §1
# ELF3 = target: T5, ELF3 (Homo sapiens, UniProt P78545 1-371); conditions: protein: recombinant; tags: N-terminal GST; dsDNA, one strand shown
# T5 sequence: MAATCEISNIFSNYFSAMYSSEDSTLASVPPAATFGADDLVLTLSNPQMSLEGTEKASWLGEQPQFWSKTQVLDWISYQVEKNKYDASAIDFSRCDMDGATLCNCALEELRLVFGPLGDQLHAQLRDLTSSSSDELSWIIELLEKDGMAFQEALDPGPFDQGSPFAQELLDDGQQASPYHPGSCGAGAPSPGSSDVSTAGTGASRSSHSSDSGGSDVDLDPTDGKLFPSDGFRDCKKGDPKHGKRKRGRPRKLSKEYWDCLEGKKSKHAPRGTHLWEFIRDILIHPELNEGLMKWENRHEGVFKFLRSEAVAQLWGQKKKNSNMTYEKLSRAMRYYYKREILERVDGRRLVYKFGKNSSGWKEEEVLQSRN
# Outline: as §1
# CRX = CRX (Homo sapiens, UniProt O43186 1-299); conditions: protein: recombinant; tags: N-terminal GST; dsDNA, one strand shown
# Outline: as §1
# ETV1 = ETV1 (Homo sapiens, UniProt P50549 1-477); conditions: protein: recombinant; tags: N-terminal GST; dsDNA, one strand shown
# Outline: as §1
# ERF = target: T6, ERF (Homo sapiens, UniProt P50548 1-548); conditions: protein: recombinant; tags: N-terminal GST; dsDNA, one strand shown
# T6 sequence: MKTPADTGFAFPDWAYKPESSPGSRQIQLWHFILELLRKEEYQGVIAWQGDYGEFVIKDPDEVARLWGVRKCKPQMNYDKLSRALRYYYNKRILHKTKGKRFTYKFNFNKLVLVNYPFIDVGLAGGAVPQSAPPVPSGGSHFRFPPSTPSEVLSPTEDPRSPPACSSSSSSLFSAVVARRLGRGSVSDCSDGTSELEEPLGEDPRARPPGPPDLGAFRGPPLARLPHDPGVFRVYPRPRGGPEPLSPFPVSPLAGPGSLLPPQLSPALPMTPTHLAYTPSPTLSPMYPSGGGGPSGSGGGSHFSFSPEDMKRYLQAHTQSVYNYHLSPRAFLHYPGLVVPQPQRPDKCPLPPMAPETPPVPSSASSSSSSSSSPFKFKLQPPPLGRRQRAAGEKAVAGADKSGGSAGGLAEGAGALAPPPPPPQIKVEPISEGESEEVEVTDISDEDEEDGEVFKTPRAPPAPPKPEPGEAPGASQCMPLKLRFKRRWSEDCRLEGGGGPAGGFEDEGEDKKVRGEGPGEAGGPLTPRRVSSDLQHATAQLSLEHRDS
# Outline: as §1
# ETV3L = target: T7, ETV3L (Homo sapiens, UniProt Q6ZN32 1-361); conditions: protein: recombinant; tags: N-terminal GST; dsDNA, one strand shown
# T7 sequence: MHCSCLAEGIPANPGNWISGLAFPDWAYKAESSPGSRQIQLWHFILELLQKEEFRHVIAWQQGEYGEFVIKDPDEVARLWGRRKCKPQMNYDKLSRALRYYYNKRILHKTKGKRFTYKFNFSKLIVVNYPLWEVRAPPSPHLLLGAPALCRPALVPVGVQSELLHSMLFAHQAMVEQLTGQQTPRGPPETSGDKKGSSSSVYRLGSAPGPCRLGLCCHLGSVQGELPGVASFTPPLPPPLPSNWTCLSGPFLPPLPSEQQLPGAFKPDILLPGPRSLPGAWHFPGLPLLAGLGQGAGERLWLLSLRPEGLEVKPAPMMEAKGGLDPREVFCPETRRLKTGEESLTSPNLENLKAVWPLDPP
# Outline: as §1
# ETS2 = target: T8, ETS2 (Homo sapiens, UniProt P15036 1-469); conditions: protein: recombinant; tags: N-terminal GST; dsDNA, one strand shown
# T8 sequence: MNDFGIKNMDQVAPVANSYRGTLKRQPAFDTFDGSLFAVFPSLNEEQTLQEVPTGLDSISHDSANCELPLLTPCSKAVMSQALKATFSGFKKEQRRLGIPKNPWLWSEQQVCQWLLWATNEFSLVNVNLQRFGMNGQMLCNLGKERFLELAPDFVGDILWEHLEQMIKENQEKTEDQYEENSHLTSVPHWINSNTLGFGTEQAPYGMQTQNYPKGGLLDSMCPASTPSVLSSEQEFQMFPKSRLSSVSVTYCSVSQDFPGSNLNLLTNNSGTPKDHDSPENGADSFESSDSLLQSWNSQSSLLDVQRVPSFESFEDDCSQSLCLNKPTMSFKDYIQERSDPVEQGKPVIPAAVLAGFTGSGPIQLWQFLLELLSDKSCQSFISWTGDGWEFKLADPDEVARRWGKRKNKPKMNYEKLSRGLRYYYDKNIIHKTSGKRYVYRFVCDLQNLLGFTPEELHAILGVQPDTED
# Outline: as §1
# SPDEF = target: T9, SPDEF (Homo sapiens, UniProt O95238 1-335); conditions: protein: recombinant; tags: N-terminal GST; dsDNA, one strand shown
# T9 sequence: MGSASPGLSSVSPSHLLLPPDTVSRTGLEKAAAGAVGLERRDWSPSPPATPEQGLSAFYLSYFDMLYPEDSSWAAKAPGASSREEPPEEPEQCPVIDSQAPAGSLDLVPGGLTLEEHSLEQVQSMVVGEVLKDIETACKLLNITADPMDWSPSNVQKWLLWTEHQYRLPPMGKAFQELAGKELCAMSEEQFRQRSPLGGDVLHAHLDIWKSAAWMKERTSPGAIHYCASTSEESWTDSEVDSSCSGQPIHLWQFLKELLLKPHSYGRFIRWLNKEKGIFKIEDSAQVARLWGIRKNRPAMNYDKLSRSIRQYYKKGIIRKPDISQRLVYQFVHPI
# Outline: as §1
# ETV7 = target: T10, ETV7 (Homo sapiens, UniProt Q9Y603 1-341); conditions: protein: recombinant; tags: N-terminal GST; dsDNA, one strand shown
# T10 sequence: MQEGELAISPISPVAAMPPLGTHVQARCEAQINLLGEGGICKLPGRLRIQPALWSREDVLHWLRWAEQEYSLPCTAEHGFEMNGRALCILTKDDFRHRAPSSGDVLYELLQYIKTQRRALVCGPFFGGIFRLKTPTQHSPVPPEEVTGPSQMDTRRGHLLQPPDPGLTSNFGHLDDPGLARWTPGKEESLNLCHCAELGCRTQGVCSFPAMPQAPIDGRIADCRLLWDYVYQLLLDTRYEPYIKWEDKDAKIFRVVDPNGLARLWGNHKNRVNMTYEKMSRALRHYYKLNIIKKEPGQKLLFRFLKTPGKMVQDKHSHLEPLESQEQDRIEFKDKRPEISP
# Outline: as §1
# ELF5 = target: T11, ELF5 (Homo sapiens, UniProt Q9UKW6-2 1-255); conditions: protein: recombinant; tags: N-terminal GST; dsDNA, one strand shown
# T11 sequence: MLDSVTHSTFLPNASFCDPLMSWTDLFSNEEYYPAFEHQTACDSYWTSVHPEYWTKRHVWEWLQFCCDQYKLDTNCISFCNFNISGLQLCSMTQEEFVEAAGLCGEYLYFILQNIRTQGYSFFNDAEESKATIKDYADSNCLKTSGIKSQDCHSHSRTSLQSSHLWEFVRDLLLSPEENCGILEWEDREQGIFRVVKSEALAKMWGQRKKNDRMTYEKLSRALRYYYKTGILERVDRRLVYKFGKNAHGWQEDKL
# Outline: as §1
# ETV3 = target: T12, ETV3 (Homo sapiens, UniProt P41162-2 1-143); conditions: protein: recombinant; tags: N-terminal GST; dsDNA, one strand shown
# T12 sequence: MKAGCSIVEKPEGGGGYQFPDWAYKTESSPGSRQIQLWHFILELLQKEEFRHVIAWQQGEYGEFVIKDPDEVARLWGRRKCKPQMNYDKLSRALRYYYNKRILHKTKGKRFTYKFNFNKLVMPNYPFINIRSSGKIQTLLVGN
# Outline: as §1
# ETV6 = ETV6 (Homo sapiens, UniProt P41212 1-452); conditions: protein: recombinant; tags: N-terminal GST; dsDNA, one strand shown
# Outline: as §1
# Chain of ETV1 (P50549 whole entry): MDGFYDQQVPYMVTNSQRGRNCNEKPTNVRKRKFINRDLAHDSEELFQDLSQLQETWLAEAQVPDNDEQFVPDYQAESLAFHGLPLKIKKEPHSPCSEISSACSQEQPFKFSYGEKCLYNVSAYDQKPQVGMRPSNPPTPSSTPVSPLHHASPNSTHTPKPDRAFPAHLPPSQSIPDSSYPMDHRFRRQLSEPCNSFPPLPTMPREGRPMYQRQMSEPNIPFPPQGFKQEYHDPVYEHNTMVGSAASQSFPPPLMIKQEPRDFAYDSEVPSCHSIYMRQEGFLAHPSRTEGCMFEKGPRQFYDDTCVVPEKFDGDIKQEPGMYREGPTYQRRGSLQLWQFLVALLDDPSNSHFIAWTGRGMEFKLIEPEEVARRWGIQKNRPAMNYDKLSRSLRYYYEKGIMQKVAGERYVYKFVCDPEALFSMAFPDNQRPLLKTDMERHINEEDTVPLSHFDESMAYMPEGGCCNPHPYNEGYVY
# Chain of CRX (O43186 whole entry): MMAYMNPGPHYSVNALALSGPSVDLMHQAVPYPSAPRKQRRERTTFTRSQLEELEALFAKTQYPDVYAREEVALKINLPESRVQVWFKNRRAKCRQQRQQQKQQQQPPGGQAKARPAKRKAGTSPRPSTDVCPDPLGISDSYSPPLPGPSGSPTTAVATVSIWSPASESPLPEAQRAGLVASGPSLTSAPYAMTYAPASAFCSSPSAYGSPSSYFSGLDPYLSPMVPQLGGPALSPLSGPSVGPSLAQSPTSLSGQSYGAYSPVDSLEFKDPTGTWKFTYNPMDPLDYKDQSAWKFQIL
# Chain of HSF1 (Q00613 whole entry): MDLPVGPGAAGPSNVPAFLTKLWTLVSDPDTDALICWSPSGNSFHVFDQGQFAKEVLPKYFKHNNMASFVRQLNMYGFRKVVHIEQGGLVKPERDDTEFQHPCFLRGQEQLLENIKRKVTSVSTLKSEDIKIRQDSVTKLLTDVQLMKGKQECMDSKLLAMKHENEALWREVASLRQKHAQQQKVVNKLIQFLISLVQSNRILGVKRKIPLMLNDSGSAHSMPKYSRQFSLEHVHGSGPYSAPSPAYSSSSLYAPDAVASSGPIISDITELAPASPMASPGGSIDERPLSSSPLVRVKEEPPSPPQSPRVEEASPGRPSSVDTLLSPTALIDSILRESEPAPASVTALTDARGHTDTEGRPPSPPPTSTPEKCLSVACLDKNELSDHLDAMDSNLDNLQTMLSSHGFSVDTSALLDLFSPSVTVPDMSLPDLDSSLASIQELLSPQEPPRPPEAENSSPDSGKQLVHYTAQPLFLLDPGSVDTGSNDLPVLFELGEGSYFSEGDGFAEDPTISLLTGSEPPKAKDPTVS
# Chain of ELF4 (Q99607 whole entry): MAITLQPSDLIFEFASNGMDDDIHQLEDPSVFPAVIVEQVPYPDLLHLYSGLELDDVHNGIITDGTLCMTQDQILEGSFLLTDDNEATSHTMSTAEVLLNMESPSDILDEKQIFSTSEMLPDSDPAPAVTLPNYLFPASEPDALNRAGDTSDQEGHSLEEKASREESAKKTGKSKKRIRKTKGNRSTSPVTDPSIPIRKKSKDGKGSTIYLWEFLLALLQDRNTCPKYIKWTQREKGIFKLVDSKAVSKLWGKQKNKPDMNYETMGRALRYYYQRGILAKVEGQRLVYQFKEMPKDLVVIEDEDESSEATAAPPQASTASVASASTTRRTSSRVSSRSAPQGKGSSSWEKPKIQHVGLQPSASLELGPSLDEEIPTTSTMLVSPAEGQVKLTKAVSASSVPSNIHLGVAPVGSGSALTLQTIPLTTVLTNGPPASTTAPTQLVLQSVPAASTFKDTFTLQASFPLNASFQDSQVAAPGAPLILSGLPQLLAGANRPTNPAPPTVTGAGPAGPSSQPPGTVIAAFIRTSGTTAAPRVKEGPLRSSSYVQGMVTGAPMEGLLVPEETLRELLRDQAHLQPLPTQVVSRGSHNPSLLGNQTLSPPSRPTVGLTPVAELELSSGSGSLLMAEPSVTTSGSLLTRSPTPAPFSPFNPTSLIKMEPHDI
# Chain of ETV6 (P41212 whole entry): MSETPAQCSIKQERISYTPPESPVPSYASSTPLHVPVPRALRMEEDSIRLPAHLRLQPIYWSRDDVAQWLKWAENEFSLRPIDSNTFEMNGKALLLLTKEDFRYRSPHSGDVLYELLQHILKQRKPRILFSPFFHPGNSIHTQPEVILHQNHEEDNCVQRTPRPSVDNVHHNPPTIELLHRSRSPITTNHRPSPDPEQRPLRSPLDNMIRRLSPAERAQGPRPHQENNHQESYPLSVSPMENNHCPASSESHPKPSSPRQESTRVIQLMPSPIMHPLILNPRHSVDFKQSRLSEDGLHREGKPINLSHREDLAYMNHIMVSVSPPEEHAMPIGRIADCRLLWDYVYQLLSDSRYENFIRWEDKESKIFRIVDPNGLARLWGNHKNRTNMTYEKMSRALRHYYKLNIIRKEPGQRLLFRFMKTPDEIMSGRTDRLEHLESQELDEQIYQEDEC
# Chain of ETV5 (P41161 whole entry): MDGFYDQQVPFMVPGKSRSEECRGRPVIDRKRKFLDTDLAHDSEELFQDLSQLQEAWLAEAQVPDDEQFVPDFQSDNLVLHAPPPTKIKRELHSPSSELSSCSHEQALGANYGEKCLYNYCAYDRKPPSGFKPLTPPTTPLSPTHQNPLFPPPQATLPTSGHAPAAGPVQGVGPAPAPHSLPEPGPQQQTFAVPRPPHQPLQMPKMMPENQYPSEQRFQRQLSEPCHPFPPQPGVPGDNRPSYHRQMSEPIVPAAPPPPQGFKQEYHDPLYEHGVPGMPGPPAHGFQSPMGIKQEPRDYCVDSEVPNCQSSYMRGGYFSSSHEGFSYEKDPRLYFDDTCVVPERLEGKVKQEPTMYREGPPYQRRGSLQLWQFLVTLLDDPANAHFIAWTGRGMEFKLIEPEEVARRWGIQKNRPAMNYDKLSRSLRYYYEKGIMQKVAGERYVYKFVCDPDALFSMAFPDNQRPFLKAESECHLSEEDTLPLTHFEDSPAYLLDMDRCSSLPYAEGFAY
sequence,measurement,setting,value
CTACGA,binding signal,FEV,"1.34 fold enrichment (6-mer frequency, TF over GST control)"
same,binding signal,ETV5,"1.2 fold enrichment (6-mer frequency, TF over GST control)"
same,binding signal,HSF1,"1.25 fold enrichment (6-mer frequency, TF over GST control)"
same,binding signal,SPIC,"1.17 fold enrichment (6-mer frequency, TF over GST control)"
same,binding signal,ELF4,"1.24 fold enrichment (6-mer frequency, TF over GST control)"
same,binding signal,ELK4,"1.22 fold enrichment (6-mer frequency, TF over GST control)"
same,binding signal,ETV2,"1.47 fold enrichment (6-mer frequency, TF over GST control)"
same,binding signal,ELF3,"1.5 fold enrichment (6-mer frequency, TF over GST control)"
same,binding signal,CRX,"1.21 fold enrichment (6-mer frequency, TF over GST control)"
same,binding signal,ETV1,"1.19 fold enrichment (6-mer frequency, TF over GST control)"
same,binding signal,ERF,"1.23 fold enrichment (6-mer frequency, TF over GST control)"
same,binding signal,ETV3L,"1.24 fold enrichment (6-mer frequency, TF over GST control)"
same,binding signal,ETS2,"1.25 fold enrichment (6-mer frequency, TF over GST control)"
same,binding signal,SPDEF,"1.17 fold enrichment (6-mer frequency, TF over GST control)"
same,binding signal,ETV7,"1.26 fold enrichment (6-mer frequency, TF over GST control)"
same,binding signal,ELF5,"1.19 fold enrichment (6-mer frequency, TF over GST control)"
same,binding signal,ETV3,"1.15 fold enrichment (6-mer frequency, TF over GST control)"
same,binding signal,ETV6,"1.16 fold enrichment (6-mer frequency, TF over GST control)"

# — paper PMC7862700, “An all-to-all approach to the identification of sequence-specific readers for epigenetic DNA modifications on cytosine”
